Test results reported in PubChem BioAssay (NCI).
Several values for one entry are separate records, joined by “and”; a condition that tells them apart may be missing. Identical values can stand only once. The panel holds about 79,000 compounds, 15% with a hit somewhere; the sample as a whole holds those more often. Where a structure was tested more than once in an assay, its records may differ in their call. Activity calls are given as the source filed them. No stated cut-off is given here; in the data, active means growth inhibition above about 70%; inactive means the rest.

What was measured:
[1] = NCI Yeast Anticancer Drug Screen. Data for the rad50 strain (AID 155);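 further: 0% = growth of vehicle-only cultures of the same strain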; conditions: S. cerevisiae rad50 strain growth inhibition, stronger effect = higher value
In short: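 Compounds were tested on a yeast strain with an engineered DNA damage repair alteration; the reported value is growth inhibition normalised to vehicle treatment.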

[2] = NCI Yeast Anticancer Drug Screen. Data for the mec2-1 strain (AID 157); conditions: S. cerevisiae mec2-1 strain, stronger effect = higher value
In short: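 Cells of the genetically defined mec2-1 yeast strain are incubated with test compound. Inhibition of growth is calculated against vehicle-treated controls.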

[3] = NCI Yeast Anticancer Drug Screen. Data for the sgs1 mgt1 strain (AID 161);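 further: 0% = growth of cultures given vehicle only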; conditions: S. cerevisiae sgs1 mgt1 strain, stronger effect = higher value
In short: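 Genetically altered yeast, compound exposure, growth inhibition relative to vehicle.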

[4] = NCI Yeast Anticancer Drug Screen. Data for the cln2 rad14 strain (AID 165);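 further: 0% = growth equal to vehicle treated cultures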; conditions: S. cerevisiae cln2 rad14 strain, stronger effect = higher value
In short: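 The screen exposed genetically defined yeast (cln2 rad14) to test compounds and scored growth inhibition relative to vehicle-treated controls.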

[5] = NCI Yeast Anticancer Drug Screen. Data for the bub3 strain (AID 167); conditions: S. cerevisiae bub3 mutant strain, stronger effect = higher value
In short: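 Growth of a checkpoint-deficient yeast mutant is measured after compound exposure. Values represent inhibition relative to vehicle.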

[6] = NCI Yeast Anticancer Drug Screen. Data for the mlh1 rad18 strain (AID 175); conditions: S. cerevisiae mlh1 rad18 strain growth inhibition, stronger effect = higher value
In short: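 Compound-treated yeast growth, normalised to vehicle controls. Strain bears defined DNA repair mutations.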

[7] = at 5.0 µM (retest, dose inferred, filed as 0.5)
[8] = at 50.0 µM (retest, dose inferred, filed as 5.0)

## NC(=O)c1ccc(N)nc1
[1]; [7]
  growth inhibition: 5% (inactive)
[1]; [8]
  growth inhibition: 30% (inactive)
[1]; at 50.0 µM
  growth inhibition: 20.9% (inactive)
[2]; [7]
  growth inhibition: -28% (inactive)
[2]; [8]
  growth inhibition: -14% (inactive)
[2]; at 50.0 µM
  growth inhibition: -14% (inactive)
[3]; [7]
  growth inhibition: -13% (inactive)
[3]; [8]
  growth inhibition: 3% (inactive)
[3]; at 50.0 µM
  growth inhibition: 19.4% (inactive)
[4]; [7]
  growth inhibition: 10% (inactive)
[4]; [8]
  growth inhibition: 15% (inactive)
[4]; at 50.0 µM
  growth inhibition: 4.4% (inactive)
[5]; [7]
  growth inhibition: -12% (inactive)
[5]; [8]
  growth inhibition: 12% (inactive)
[5]; at 50.0 µM
  growth inhibition: 11.2% (inactive)
[6]; [7]
  growth inhibition: -10% (inactive)
[6]; [8]
  growth inhibition: 8% (inactive)
[6]; at 50.0 µM
  growth inhibition: 7.75% (inactive)

## O=[N+]([O-])/C=C/c1ccccc1
[1]; [7]
  growth inhibition: 94% (active)
[1]; [8]
  growth inhibition: 99% (active)
[1]; at 50.0 µM
  growth inhibition: 98% (active)
[2]; [7]
  growth inhibition: 85% (active)
[2]; [8]
  growth inhibition: 100% (active)
[2]; at 50.0 µM
  growth inhibition: 99.2% (active)
[3]; [7]
  growth inhibition: 62% (inactive)
[3]; [8]
  growth inhibition: 99% (active)
[3]; at 50.0 µM
  growth inhibition: 98% (active)
[4]; [7]
  growth inhibition: 64% (inactive)
[4]; [8]
  growth inhibition: 100% (active)
[4]; at 50.0 µM
  growth inhibition: 98.3% (active)
[5]; [7]
  growth inhibition: 85% (active)
[5]; [8]
  growth inhibition: 99% (active)
[5]; at 50.0 µM
  growth inhibition: 96.4% (active)
[6]; [7]
  growth inhibition: 71% (active)
[6]; [8]
  growth inhibition: 100% (active)
[6]; at 50.0 µM
  growth inhibition: 98.1% (active)

## O=C(N/N=C/c1cc(Cl)cc(Cl)c1[O-])c1ccccc1O.O=C(N/N=C/c1cc(Cl)cc(Cl)c1[O-])c1ccccc1O.[Zn+2]
[1]; [7]
  growth inhibition: 93% (active)
[1]; [8]
  growth inhibition: 63% (inactive)
[1]; at 50.0 µM
  growth inhibition: 94.5% (active)
[2]; [7]
  growth inhibition: 97% (active)
[2]; [8]
  growth inhibition: 64% (inactive)
[2]; at 50.0 µM
  growth inhibition: 91.8% (active)
[3]; [7]
  growth inhibition: 96% (active)
[3]; [8]
  growth inhibition: 72% (active)
[3]; at 50.0 µM
  growth inhibition: 93% (active)
[4]; [7]
  growth inhibition: 92% (active)
[4]; [8]
  growth inhibition: 50% (inactive)
[4]; at 50.0 µM
  growth inhibition: 91.8% (active)
[5]; [7]
  growth inhibition: 95% (active)
[5]; [8]
  growth inhibition: 62% (inactive)
[5]; at 50.0 µM
  growth inhibition: 92.7% (active)
[6]; [7]
  growth inhibition: 95% (active)
[6]; [8]
  growth inhibition: 64% (inactive)
[6]; at 50.0 µM
  growth inhibition: 95.1% (active)

## Nc1nc(N)c(-c2ccc(Cl)c(Cl)c2)c(CCc2ccc(CNC(=O)c3cc(S(=O)(=O)F)ccc3Cl)cc2)n1
[1]; [7]
  growth inhibition: -4% (inactive)
[1]; [8]
  growth inhibition: 49% (inactive)
[1]; at 50.0 µM
  growth inhibition: 50.5% (inactive)
[2]; [7]
  growth inhibition: -4% (inactive)
[2]; [8]
  growth inhibition: 54% (inactive)
[2]; at 50.0 µM
  growth inhibition: 96% (active)
[3]; [7]
  growth inhibition: -3% (inactive)
[3]; [8]
  growth inhibition: 50% (inactive)
[3]; at 50.0 µM
  growth inhibition: 66.8% (inactive)
[4]; [7]
  growth inhibition: -7% (inactive)
[4]; [8]
  growth inhibition: 47% (inactive)
[4]; at 50.0 µM
  growth inhibition: 12.5% (inactive)
[5]; [7]
  growth inhibition: -2% (inactive)
[5]; [8]
  growth inhibition: 45% (inactive)
[5]; at 50.0 µM
  growth inhibition: 74.7% (active)
[6]; [7]
  growth inhibition: -3% (inactive)
[6]; [8]
  growth inhibition: 53% (inactive)
[6]; at 50.0 µM
  growth inhibition: 94.5% (active)

## NCC(O)c1cccc(O)c1 (stereo not given)
[1]; [7]
  growth inhibition: -18% (inactive)
[1]; [8]
  growth inhibition: 77% (active)
[1]; at 50.0 µM
  growth inhibition: 70.3% (active)
[2]; [7]
  growth inhibition: -12% (inactive)
[2]; [8]
  growth inhibition: 50% (inactive)
[2]; at 50.0 µM
  growth inhibition: 40.2% (inactive)
[3]; [7]
  growth inhibition: -8% (inactive)
[3]; [8]
  growth inhibition: 51% (inactive)
[3]; at 50.0 µM
  growth inhibition: 66.3% (inactive)
[4]; [7]
  growth inhibition: 24% (inactive)
[4]; [8]
  growth inhibition: 65% (inactive)
[4]; at 50.0 µM
  growth inhibition: 60% (inactive)
[5]; [7]
  growth inhibition: 12% (inactive)
[5]; [8]
  growth inhibition: 77% (active)
[5]; at 50.0 µM
  growth inhibition: 75.2% (active)
[6]; [7]
  growth inhibition: 11% (inactive)
[6]; [8]
  growth inhibition: 92% (active)
[6]; at 50.0 µM
  growth inhibition: 65.3% (inactive)

## Cc1ccc(S(=O)(=O)OC2CCC3C4CC=C5CC(SC(=N)N)CCC5(C)C4CCC23C)cc1 (stereo not given)
[1]; [7]
  growth inhibition: 67% (inactive)
[1]; [8]
  growth inhibition: 82% (active)
[1]; at 50.0 µM
  growth inhibition: 47.9% (inactive)
[2]; [7]
  growth inhibition: 37% (inactive)
[2]; [8]
  growth inhibition: 28% (inactive)
[2]; at 50.0 µM
  growth inhibition: 29.6% (inactive)
[3]; [7]
  growth inhibition: 96% (active)
[3]; [8]
  growth inhibition: 95% (active)
[3]; at 50.0 µM
  growth inhibition: 94.1% (active)
[4]; [7]
  growth inhibition: 4% (inactive)
[4]; [8]
  growth inhibition: 6% (inactive)
[4]; at 50.0 µM
  growth inhibition: 3% (inactive)
[5]; [7]
  growth inhibition: 51% (inactive)
[5]; [8]
  growth inhibition: 36% (inactive)
[5]; at 50.0 µM
  growth inhibition: 26.1% (inactive)
[6]; [7]
  growth inhibition: 51% (inactive)
[6]; [8]
  growth inhibition: 44% (inactive)
[6]; at 50.0 µM
  growth inhibition: 66.3% (inactive)

## O=C(O)CP(=O)(c1ccccc1)c1ccccc1.O=C(O)CP(=O)(c1ccccc1)c1ccccc1.[Cd]
[1]; [7]
  growth inhibition: 33% (inactive)
[1]; [8]
  growth inhibition: 88% (active)
[1]; at 50.0 µM
  growth inhibition: 83.4% (active)
[2]; [7]
  growth inhibition: 40% (inactive)
[2]; [8]
  growth inhibition: 51% (inactive)
[2]; at 50.0 µM
  growth inhibition: 42.6% (inactive)
[3]; [7]
  growth inhibition: 11% (inactive)
[3]; [8]
  growth inhibition: 47% (inactive)
[3]; at 50.0 µM
  growth inhibition: 56% (inactive)
[4]; [7]
  growth inhibition: -3% (inactive)
[4]; [8]
  growth inhibition: 48% (inactive)
[4]; at 50.0 µM
  growth inhibition: 58.9% (inactive)
[5]; [7]
  growth inhibition: 4% (inactive)
[5]; [8]
  growth inhibition: 43% (inactive)
[5]; at 50.0 µM
  growth inhibition: 26.9% (inactive)
[6]; [7]
  growth inhibition: 17% (inactive)
[6]; [8]
  growth inhibition: 57% (inactive)
[6]; at 50.0 µM
  growth inhibition: 57.8% (inactive)

## CC(Cl)CN(C)C (stereo not given)
[1]; [7]
  growth inhibition: 24% (inactive)
[1]; [8]
  growth inhibition: 74% (active)
[1]; at 50.0 µM
  growth inhibition: 75.3% (active) and 30.4% (inactive)
[2]; [7]
  growth inhibition: -5% (inactive)
[2]; [8]
  growth inhibition: 13% (inactive)
[2]; at 50.0 µM
  growth inhibition: 1.1% (inactive) and -17.4% (inactive)
[3]; [7]
  growth inhibition: 25% (inactive)
[3]; [8]
  growth inhibition: 57% (inactive)
[3]; at 50.0 µM
  growth inhibition: 54.5% (inactive) and 33.9% (inactive)
[4]; [7]
  growth inhibition: -1% (inactive)
[4]; [8]
  growth inhibition: 3% (inactive)
[4]; at 50.0 µM
  growth inhibition: -55.5% (inactive) and 7.95% (inactive)
[5]; [7]
  growth inhibition: -8% (inactive)
[5]; [8]
  growth inhibition: -10% (inactive)
[5]; at 50.0 µM
  growth inhibition: -20.4% (inactive) and -16.6% (inactive)
[6]; [7]
  growth inhibition: 11% (inactive)
[6]; [8]
  growth inhibition: 37% (inactive)
[6]; at 50.0 µM
  growth inhibition: 57% (inactive) and 18.3% (inactive)

## O=[N+]([O-])c1cc(S(=O)(=O)F)ccc1S
[1]; [7]
  growth inhibition: -76% (inactive)
[1]; [8]
  growth inhibition: 89% (active)
[1]; at 50.0 µM
  growth inhibition: 91.2% (active)
[2]; [7]
  growth inhibition: -32% (inactive)
[2]; [8]
  growth inhibition: 93% (active)
[2]; at 50.0 µM
  growth inhibition: 77.5% (active)
[3]; [7]
  growth inhibition: -34% (inactive)
[3]; [8]
  growth inhibition: 88% (active)
[3]; at 50.0 µM
  growth inhibition: 88.9% (active)
[4]; [7]
  growth inhibition: -40% (inactive)
[4]; [8]
  growth inhibition: 90% (active)
[4]; at 50.0 µM
  growth inhibition: 86.7% (active)
[5]; [7]
  growth inhibition: -59% (inactive)
[5]; [8]
  growth inhibition: 90% (active)
[5]; at 50.0 µM
  growth inhibition: 91.8% (active)
[6]; [7]
  growth inhibition: -103% (inactive)
[6]; [8]
  growth inhibition: 92% (active)
[6]; at 50.0 µM
  growth inhibition: 95.8% (active)

## CC1(C)N=C(N)N=C(N)N1CCCOc1ccc(NC(=O)c2ccc(S(=O)(=O)F)cc2)cc1
[1]; [7]
  growth inhibition: -3% (inactive)
[1]; [8]
  growth inhibition: 12% (inactive)
[1]; at 50.0 µM
  growth inhibition: 20.2% (inactive)
[2]; [7]
  growth inhibition: -6% (inactive)
[2]; [8]
  growth inhibition: 30% (inactive)
[2]; at 50.0 µM
  growth inhibition: 49.5% (inactive)
[3]; [7]
  growth inhibition: -2% (inactive)
[3]; [8]
  growth inhibition: 15% (inactive)
[3]; at 50.0 µM
  growth inhibition: 47.8% (inactive)
[4]; [7]
  growth inhibition: -3% (inactive)
[4]; [8]
  growth inhibition: 0% (inactive)
[4]; at 50.0 µM
  growth inhibition: -9% (inactive)
[5]; [7]
  growth inhibition: -8% (inactive)
[5]; [8]
  growth inhibition: -4% (inactive)
[5]; at 50.0 µM
  growth inhibition: -8.15% (inactive)
[6]; [7]
  growth inhibition: -5% (inactive)
[6]; [8]
  growth inhibition: 7% (inactive)
[6]; at 50.0 µM
  growth inhibition: 21.4% (inactive)
